# ADAM17 inh = ADAM17 inhibition, QFRET primary screen; 0.83% of 370,000 active; inhibition, % at 6.95 µM; recombinant ADAM17, EDANS/DABCYL FRET peptide cleavage;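 active means inhibition above the mean of compounds lying between control limits plus 3 SD, set per campaign, cut at about 8.5% in these data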;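 further: 0% = DMSO-only wells as the low control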
# PLCb3 inh = PLC-beta3 (human) inhibition, primary screen; AID 720704; 0.18% of 370,000 active; Q01970; Purified PLC-beta3, fluorogenic substrate, fluorescence; inhibition, % at 12.2 µM; in the data active means inhibition above about 11%;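 further: 0% = median of compound wells on plate and 100% = full blocker control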
# proKLK7 act = activators of human kallikrein-7 zymogen; AID 652039; purified proKLK7, EDANS-DABCYL substrate fluorescence; 100% is mature enzyme control, 0% vehicle; 0.9% of 370,000 active; activation, % at 7 µM;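 active means activation above the mean of all tested compounds plus 3 SD, computed per campaign excluding outliers beyond control limits, cut at about 13% in these data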
# Target sequence (P49862 whole entry, looked up): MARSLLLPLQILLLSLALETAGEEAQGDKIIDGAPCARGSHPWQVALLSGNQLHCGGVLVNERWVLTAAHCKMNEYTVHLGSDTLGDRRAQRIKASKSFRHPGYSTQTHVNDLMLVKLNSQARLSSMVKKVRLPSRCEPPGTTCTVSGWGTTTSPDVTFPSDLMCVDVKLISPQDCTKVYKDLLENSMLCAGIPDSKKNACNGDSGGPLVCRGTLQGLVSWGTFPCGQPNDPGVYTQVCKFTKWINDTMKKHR
# PLC-gamma1 inh = inhibitors of human phospholipase C gamma1; P19174; purified PLC-gamma1, fluorogenic substrate, fluorescence; inhibition, % at 12.2 µM; 0.84% of 370,000 active; in the data active means inhibition above about 9.5%
# HGIII-sPLA2 inh = Blocks human group III sPLA2 activity | inhibition, % at 12.2 µM | Q9NZ20 | QFRET BODIPY PC-A2 liposome hydrolysis, fluorescence | 0.56% of 370,000 active;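 active means inhibition above mean plus 3 SD of compounds lying within the high and low control bounds, cut at about 19% in these data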;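 further: 0% = median of test compound wells and 100% = no enzyme DMSO wells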
# ADAM10 inh = inhibits human ADAM10 | inhibition, % at 7 µM | 0.62% of 370,000 active | O14672 | recombinant ADAM10, EDANS/DABCYL FRET peptide cleavage, 3 h;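 active means inhibition above a per-campaign cutoff equal to the mean of compounds falling between control-based bounds plus 3 SD, cut at about 20% in these data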;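 further: 0% = DMSO wells while the 100% control is not disclosed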
# KLK7 act conf = confirmation of human kallikrein-7 zymogen activators; shares compounds with proKLK7 act; purified proKLK7, EDANS-DABCYL substrate fluorescence; scaled: vehicle 0, mature enzyme 100; activation, % at 7 µM; 68% of 3,200 active;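 active means activation, as change over the incubation, above the mean of all tested compounds plus 3 SD, cut at about 13% in these data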
# EDANS-DABCYL int = counter-screen for kallikrein-7 activators: EDANS-DABCYL optical interference; AID 686952; activation, % at 7 µM; EDANS-DABCYL substrate fluorescence interference, no enzyme, 4 h; solvent 0%, active enzyme control 100%; shares compounds with proKLK7 act; 80% of 3,200 active;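 active means activation above the all-compound mean plus 3 SD, ignoring values outside control-based bounds, cut at about 4.8% in these data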;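 further: value is the 4 h activation minus the activation read at time zero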
# K7 EDANS ctr = counter-screen for kallikrein-7 activators: EDANS-DABCYL interference, dose response. shares compounds with proKLK7 act. EDANS-DABCYL peptide fluorescence interference, no enzyme. EC50, µM. 20% of 250 active. AID 720493;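 active means compounds that raise the fluorescence signal in this interference counterscreen, with EC50 at or below 10 µM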;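 further: intact quenched peptide substrate alone read at 355 nm excitation and 520 nm emission; signal is fluorescence gain from T0 to T4 after four hours at room temperature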
# The depositor's hits bear a star; i = inactive; nt = no result given. This is a sample that favours compounds with a hit; in the whole collection about 3.4% have one here.
SMILES,ADAM17 inh,PLCb3 inh,proKLK7 act,PLC-gamma1 inh,HGIII-sPLA2 inh,ADAM10 inh,KLK7 act conf,EDANS-DABCYL int,others
Oc1ccc(CNc2cccnc2)c2cccnc12,2.8,0.7,nt,-0.5,2.8,8.6,nt,nt,
CC(=O)Nc1ccc(/C=N/NC(=O)c2cc(-c3ccco3)nc3ccccc23)cc1,-84.6,-272.4,-10.2,-186.9,8.0,-339.6,nt,nt,
COc1cc2c(cc1OC)CN(C(=O)c1ccccc1C(=O)O)CC2,-19.1,-87.2,16.5*,-74.2,4.8,-53.5,6.6,5.2*,
OC(COc1ccccc1)CN(Cc1ccccc1)CC(O)COc1ccccc1 (stereo not given),5.1,3.9,-0.1,4.0,-23.5,14.3,nt,nt,
COc1ccc2cc3cc(C(=O)NC(C)C)oc3nc2c1,i,i,34.5*,i,0.4,i,78.1*,83.0*,
CCCCCn1c(=O)c(C(=O)c2ccccc2)nc2ccccc21,-1.6,-12.9,0.5,-2.4,-1.3,3.4,nt,nt,
Cc1ccc(N=c2oc3cc(O)ccc3cc2C(N)=O)cc1,i,i,24.2*,i,3.2,i,9.7,10.7*,
COc1ccc(-c2ccnc3nc(/N=C/N(C)C)nn23)cc1,i,i,44.0*,-387.5,-1.5,i,65.6*,63.2*,
COc1ccc(NC(=O)Cc2c(Cl)cccc2Cl)cn1,1.5,-0.3,-0.3,3.0,2.9,3.4,nt,nt,
CCCc1cc(=O)oc2c3c(cc(OCC(=O)NCCCn4ccnc4)c12)OC(C)(C)CC3,i,i,17.2*,i,-17.4,i,-37.2,-40.5,
Cc1ccc(NC(=O)CCS(=O)(=O)c2ccccc2)c(C)c1,-3.0,-0.9,-0.1,3.1,5.6,-10.0,nt,nt,
CC(=O)Nc1ccc2cc3ccc(NC(C)=O)cc3nc2c1,-407.7,i,17.3*,i,1.5,i,34.2*,44.2*,
CCOc1cc(/C=N/NC(=O)c2cccnc2)ccc1O,-4.1,-8.8,-0.4,-0.5,-1.2,-5.8,nt,nt,
COCCN1C(=O)C2=C(C1=O)C1N(C)c3ccccc3[C@@]13C[C@@H](CO)N(S(=O)(=O)c1ccc(OC)cc1)C3=N2 (stereo not given in full),-0.1,-0.5,-0.4,-0.1,-9.9,3.5,nt,nt,
CC(=O)N1CCC(C(=O)N2c3ccccc3N=C(c3ccc(C(F)(F)F)cc3)C2C(=O)NC(C)(C)C)CC1 (stereo not given),-15.2,i,31.5*,-338.4,-1.9,-57.2,-64.6,-66.4,
Cc1ccc(S(=O)(=O)N2CCCC2C(=O)Nc2nc3c(s2)CCCC3)cc1 (stereo not given),-3.6,-0.2,1.2,0.4,-25.1,-2.7,nt,nt,
COC(=O)c1ccc(C(=O)OC)c(NC(=O)/C=C/C(=O)O)c1,-493.7,i,15.5*,-498.8,1.9,i,0.6,1.8,
CCCCCn1nnnc1C1(C)CCCCC(=O)N1Cc1ccco1 (stereo not given),-1.3,-0.6,-0.1,1.3,2.9,-1.3,nt,nt,
CC1=NCC(C)c2c1[nH]c1ccccc21 (stereo not given),-50.5,i,30.3*,-482.1,-2.9,-214.9,19.8*,17.0*,
COC(=O)[C@]12C[C@H](CC(=O)NCc3cccc(C(F)(F)F)c3)C(=O)N(Cc3ccc(Cl)cc3Cl)C1=C[C@H](C1CCCC1)O[C@@H]2C,-4.0,3.1,0.0,0.5,4.6,-6.1,nt,nt,
COc1ccc(S(=O)(=O)Nc2ccc3cn[nH]c3c2)cc1C,3.8,-1.9,-1.0,-6.6,-41.9,-1.5,nt,nt,
N=c1c(C(=O)NCc2ccc(F)cc2)cc2c(=O)n3ccccc3nc2n1Cc1cccnc1,i,i,26.3*,-400.6,-3.9,i,-5.5,-8.1,
COc1ccc(NS(=O)(=O)c2cc(NC(=O)c3ccc(F)cc3)ccc2OC)cc1,7.7,0.3,0.1,-0.7,-13.3,14.2,nt,nt,
CCCOc1ccc(C2C(=O)N(C3CCCCCC3)CC(=O)N2Cc2ccco2)cc1OC (stereo not given),0.3,6.0,0.3,3.5,-11.6,3.3,nt,nt,
Cc1oc2cc(O)ccc2c(=O)c1Oc1ccccc1Br,i,i,0.6,i,-22.9,i,nt,nt,
SMILES,ADAM17 inh,PLCb3 inh,proKLK7 act,PLC-gamma1 inh,HGIII-sPLA2 inh,ADAM10 inh,KLK7 act conf,EDANS-DABCYL int,others
NC(=O)c1sc2nc(N3CCOCC3)c3c(c2c1N)CCCC3,-334.1,i,20.9*,i,2.2,i,-0.7,0.2,
C#CCNC(=O)C[C@H]1C[C@@]2(C(=O)OC)C(=C[C@H](COCc3ccccc3)O[C@@H]2C)N(CCCCCCCC)C1=O,1.7,-2.3,0.8,-3.1,-12.2,2.0,nt,nt,
Nc1cccc2c1C(=O)N(CCOc1ccccc1F)C2=O,-102.0,i,47.0*,i,-1.8,-333.2,72.3*,78.1*,
CSc1nnc(-c2cccn(Cc3ccccc3)c2=O)o1,i,-272.6,12.7*,-229.9,0.8,i,25.7*,38.1*,
COc1ccc(C=Nn2c(-c3n[nH]c4c3CCC4)n[nH]c2=S)cc1OCc1ccccc1,3.2,-1.9,-1.3,-0.3,4.4,-2.2,nt,nt,
CC(=O)OCc1ccc(C2=CC(=O)CC(C)(C)C2=O)cc1,-3.8,3.2,0.2,1.2,14.4,-14.6,nt,nt,
Cc1nn(S(=O)(=O)c2cccc([N+](=O)[O-])c2)c(C)c1Br,0.1,0.2,0.0,3.5,6.2,0.6,nt,nt,
Cc1[nH]c2ccccc2c1/C=C(\C#N)S(=O)(=O)c1ccccc1,4.7,-135.8,13.6*,-6.5,-17.7,13.7,-1.6,-4.6,
CC(=O)c1cc2ccc(O)cc2oc1=O,i,-478.1,19.9*,-360.8,1.6,i,27.0*,32.4*,
CCOc1ncccc1C(=O)N(C)CC(=O)Nc1ccc(C)cc1,0.1,4.1,-0.6,-1.3,4.8,-4.4,nt,nt,
CC(=O)N(C)c1ccc(NC(=O)C(Sc2ccccc2)c2ccccc2)cc1 (stereo not given),-0.1,-2.5,0.0,0.8,-25.0,2.3,nt,nt,
CC(=O)CC[C@@H]1CC[C@]2(CCCN(C(=O)C(C)(C)C)C2)O1,-2.4,1.2,0.1,-0.7,2.4,-3.5,nt,nt,
COc1ccc(S(=O)(=O)N2CCCCCC2)c2ccccc12,4.2,0.8,1.4,2.2,-1.1,9.4,nt,nt,
CN1c2ccc(Cl)cc2C(=O)NC1C1CC=CCC1 (stereo not given),-171.4,-459.8,14.3*,-327.9,-6.5,-498.1,-5.4,-9.2,
